# Experimental data from article PMC4552634, “A New Set of Chemical Starting Points with Plasmodium falciparum Transmission-Blocking Potential for Antimalarial Drug Discovery” (PLoS ONE, 2015).
# The campaign covered roughly 13,000 compounds. About 3,200 (25%) showed an effect of 50% or more. The list shows a part of the results.
# Tested on: P. falciparum stage V gametocytes
# Design: BacTiter-Glo ATP luminescence viability of purified stage V gametocytes in 384-well plates, per cent inhibition versus DMSO
# Conditions: 48 h, 5 µM; inhibitor
row,SMILES,% Inhibition
1,Cc1ccc(F)cc1S(=O)(=O)NCC(C)c1ccc(NC(=O)Nc2cccc(F)c2)cc1 (centres unmarked) [TCMDC-136380],-32.92%
2,O=S(=O)(NCCN1CCCC1)c1ccc(-c2cccc(CNCCc3cccs3)c2)cc1 [TCMDC-132374],64.21%
3,CSC1=NC(=Nc2c(C)cccc2C)C2(CCCCC2)N1c1ccccc1Cl [TCMDC-124143],13.06%
4,O=C(Nc1ccc(F)cc1)c1nc2ccccc2nc1Cl [TCMDC-124769],24.46%
5,O=C(/C=C/c1ccc(Cl)c(Cl)c1)NCCCCCN1CCCC(C(=O)Nc2ccc(Cl)c(Cl)c2)C1 (centres unmarked) [TCMDC-136126],74.26%
6,Cc1nc(N)nc(N)c1CCCOc1ccccc1Br [TCMDC-138069],-36.44%
7,CCC(=O)Oc1ccc(NC(=O)c2cccc(OC)c2)cc1 [TCMDC-131408],8.36%
8,COc1nc(NCC(C)C)nc(Oc2ccc(=O)n(Cc3ccccc3)n2)n1 [TCMDC-124913],48.86%
9,CCOC(=O)NC1=NC(C)(C)N(OCc2cccc3c2ccc2ccccc23)C(NC(=O)OCC)=N1 [TCMDC-131339],9.295%
10,CC(C)NCc1cccc(-c2cccc(-c3nc4ccccc4[nH]3)c2)c1 [TCMDC-132748],37.6%
11,CN(C)Cc1ccc(-c2ccc3c(Nc4ccc(Cl)cc4F)ccnc3c2)o1 [TCMDC-138389],51.2%
12,COc1ccc2nccc([C@@H](O)CN3CCC(NCc4cc5ccccc5[nH]c4=O)CC3)c2c1 [TCMDC-140759],15.99%
13,COc1ccc(CN(C)CC(O)COc2ccc(NC(=O)c3cccc4c(=O)c5cccc(OC)c5[nH]c34)cc2)cc1OC (centres unmarked) [TCMDC-131851],12.51%
14,Clc1cccc(CNC2CCN(CC3CCCCC3)CC2)c1 [TCMDC-141659],7.676%
15,Cc1cccc2nc(C(=O)Nc3nc(CN4CCC(C)CC4)cs3)cn12 [TCMDC-125340],11.88%
16,O=S(=O)(c1cccc2cccnc12)N1CCN(C2CCCCC2)CC1 [TCMDC-123840],8.014%
17,CC(C)(C)c1ccc2nc(-c3ccc(C(=O)NCc4cccc(C(F)(F)F)c4)cc3)[nH]c2c1 [TCMDC-140454],18.91%
18,c1cc(CNc2ncc(-c3ccsc3)c(-c3nccs3)n2)ccn1 [TCMDC-125371],35.87%
19,COc1ccc2nccc([C@@H](O)CN3CCC(NCCOc4cccc(C(F)(F)F)c4)CC3)c2c1 [TCMDC-140507],58.71%
20,O=C(O)c1ccc(-c2c[nH]c3ncc(-c4ccc(Cl)cc4)cc23)cc1 [TCMDC-135860],22.96%
21,CS(=O)(=O)Nc1cccc(-c2cnc3[nH]cc(-c4cc(N)cc(C(=O)O)c4)c3c2)c1 [TCMDC-136220],11.92%
22,CC(C)Cc1ccc(N2CCN(CCCCNC(=O)c3ccc(NC(=O)c4cc(C(F)(F)F)cc(C(F)(F)F)c4)cc3)CC2)cc1 [TCMDC-138252],6.749%

row,SMILES,% Inhibition
1,Cc1cc(N[C@@H](CC(C)C)C(=O)NCc2cccs2)nc(NCCc2cccs2)n1 [TCMDC-134815],136.3%
2,CCOC(=O)c1ccc(COc2ccc(C)nc2)cc1 [TCMDC-131377],0.9057%
3,COc1ccccc1-c1cccc(CNC2CCN(CC3Cn4c(=O)ccc5ccc(F)c3c54)CC2)c1 (stereo not drawn) [TCMDC-134411],15.92%
4,C[C@H](Cc1ccc(OCCCCCCOc2ccc(C[C@@H](C)N[C@H](C)c3ccccc3)cc2)cc1)NC[C@H](O)c1cccc(Cl)c1 [TCMDC-131564],103.4%
5,COc1ccc(C2CCC(NCCCCNC(=O)c3ccc(NC(=O)c4ccc(Cl)cc4)cc3)CC2)cc1 (centres unmarked) [TCMDC-138582],60.8%
6,CC(O)C(=O)O.CCOc1ccc2nc3cc(N)ccc3c(N)c2c1 [TCMDC-123983],24.81%
7,Cc1cc(C(=O)Nc2ccc3c(c2)CCN3C2CCN(Cc3cccc(F)c3F)C2)no1 (centres unmarked) [TCMDC-135079],-28.63%
8,O=C(NCCN1CCCCC1)c1ccc(CNC(=O)c2ccc(O)c(-c3ccc(Cl)c(Cl)c3)c2)cc1 [TCMDC-140860],-11.08%
9,Cc1cc(N[C@@H](Cc2ccccc2)C(=O)Nc2ccccc2)nc(NCCc2ccc(F)cc2)n1 [TCMDC-134790],26.02%
10,CS(=O)(=O)Cc1ccc(Nc2nccc(-c3c(-c4cccc(NC(=O)C5CCCCC5)c4)nn4ncccc34)n2)cc1 [TCMDC-135812],-14.86%
11,CCNc1cc(C(=O)N[C@@H](Cc2ccccc2)[C@H](O)CNC(C)CC(C)C)c(F)c(N2CCCCS2(=O)=O)c1 (some centres unmarked) [TCMDC-135167],44.92%
12,CCCCCC(C)C(C)c1cc(O)c2c(c1)OC(C)(C)C=C2c1cc[n+]([O-])cc1 (stereo not drawn) [TCMDC-131349],-5.463%
13,COc1ccc(NC(=O)CCNc2cc(C)nc(NCc3ccccc3C)n2)cc1 [TCMDC-134899],34.68%
14,COc1ccccc1Nc1nc(C)cc(NCc2ccc(-n3ccnc3)cc2)n1 [TCMDC-133452],11.88%
15,Cc1sc2cc(Cl)cc(Cl)c2c1S(=O)(=O)Nc1ccc2nccc(N3CCNCC3)c2c1 [TCMDC-139444],54.96%
16,O=C(/C=C/c1ccc(Cl)c(Cl)c1)NCCCCCN1CCC(NC(=O)Nc2cccc(Cl)c2Cl)CC1 [TCMDC-135725],-48.39%
17,CN1CCN(c2ccc(-c3nc4c(C(N)=O)c(OCc5cc(Cl)cc(Cl)c5)ccc4[nH]3)cc2)CC1 [TCMDC-133563],101.6%
18,O=S(=O)(NCCN1CCCC1)c1ccc(-c2ccc(CN3Cc4ccccc4C3)cc2)s1 [TCMDC-132286],9.199%
19,O=C(Nc1cccc(-c2ccc(-c3nc4ccccc4[nH]3)cc2)c1)c1cnn2cccnc12 [TCMDC-136866],-17.05%
20,O=S(=O)(Nc1ccc(CCN2CCC(N3CCCCC3)CC2)cc1)c1ccc(Cl)cc1 [TCMDC-134078],45.94%
21,COc1cc(NC(=O)N2CCc3ccc(OCCN4CCCCC4)cc32)cc(C(F)(F)F)c1 [TCMDC-140249],14.65%
22,COC(=O)C(NC(=O)NC1CCN(c2ccnc(Nc3ccc(F)cc3)n2)C1)c1ccccc1 (centres unmarked) [TCMDC-133595],4.499%
